Test results: the supplement of paper PMC10849652
About 7,900 targets were measured; listed, in parts, are those with a hit and a random draw of the rest. About 0.6% of all pairs of compound and target were hits.

How the values were obtained:
Test in all cases: log2 fold change, soluble protein after heating vs DMSO (PISA); higher = thermal stabilisation; K562 cells, 10 uM, 30 min; active = over 0.2 and 3.5 SD of the protein, either way, in both replicates (recomputed)
[1] = compound: CS(=O)(=O)c1ccc(-c2cnc(N)c(C(=O)Nc3ccccc3)n2)cc1
In short: (§1)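 Aliquots of K562 cells (2×10^6 cells/mL) treated with 10 μM compound for 30 min were heated for 3 min over 48°C-58°C. After pooling and extraction in PBS with 0.5% NP-40 at 4°C, soluble protein from a 21,000xg, 90 min spin was quantified by TMTpro 16plex LC-MS/MS with channel sums equalised. Thermal stability is expressed against control samples, from duplicates, as a log2 fold change.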

crizotinib = compound: C[C@@H](Oc1cc(-c2cnn(C3CCNCC3)c2)cnc1N)c1c(Cl)ccc(F)c1Cl [crizotinib]
In short: as §1

[2] = compound: C[C@@H]1COCCN1C2=NC(=NC(=C2)C3(CC3)S(=O)(=O)C)C4=C5C=CNC5=CC=C4
In short: as §1

[3] = compound: C[C@H](C1=CC=C(C=C1)C(=O)NC2=C3C=CNC3=NC=C2)N
In short: as §1

duvelisib = compound: C[C@H](Nc1ncnc2nc[nH]c12)c1cc2cccc(Cl)c2c(=O)n1-c1ccccc1 [duvelisib]
In short: as §1

gandotinib = compound: Cc1cc(Nc2cc(CN3CCOCC3)c3nc(C)c(Cc4ccc(Cl)cc4F)n3n2)n[nH]1 [gandotinib]
In short: as §1

tozasertib = compound: Cc1cc(Nc2cc(N3CCN(C)CC3)nc(Sc3ccc(NC(=O)C4CC4)cc3)n2)n[nH]1 [tozasertib]
In short: as §1

[4] = compound: Cc1cc(SCc2sc(-c3ccc(C(F)(F)F)cc3)nc2C)ccc1OCC(=O)O
In short: as §1

doramapimod = compound: Cc1ccc(-n2nc(C(C)(C)C)cc2NC(=O)Nc2ccc(OCCN3CCOCC3)c3ccccc23)cc1 [doramapimod]
In short: as §1

ispinesib = compound: Cc1ccc(C(=O)N(CCCN)[C@@H](c2nc3cc(Cl)ccc3c(=O)n2Cc2ccccc2)C(C)C)cc1 [ispinesib]
In short: as §1

bafetinib = compound: Cc1ccc(NC(=O)c2ccc(CN3CC[C@H](N(C)C)C3)c(C(F)(F)F)c2)cc1Nc1nccc(-c2cncnc2)n1 [bafetinib]
In short: as §1

[5] = compound: Cc1cccc(CC(=O)N2CCc3c2ccc(-c2cn(C)c4ncnc(N)c24)c3F)n1
In short: as §1

nilotinib = compound: Cc1cn(-c2cc(NC(=O)c3ccc(C)c(Nc4nccc(-c5cccnc5)n4)c3)cc(C(F)(F)F)c2)cn1 [nilotinib]
In short: as §1

[6] = compound: Cc1nc(Nc2n[nH]c3c2CN(C(=O)N[C@H](CN(C)C)c2ccccc2)C3(C)C)c2sccc2n1
In short: as §1

dasatinib = compound: Cc1nc(Nc2ncc(C(=O)Nc3c(C)cccc3Cl)s2)cc(N2CCN(CCO)CC2)n1 [dasatinib]
In short: as §1

[7] = compound: Cc1ncc(-c2ccnc(Nc3ccc(S(C)(=O)=O)cc3)n2)n1C(C)C
In short: as §1

[8] = compound: Cn1cc(-c2ccc3c(c2)CCN3C(=O)Cc2cccc(C(F)(F)F)c2)c2c(N)ncnc21
In short: as §1

[9] = compound: Cn1cc(-c2ccc3nnc(C(F)(F)c4ccc5ncccc5c4)n3n2)cn1
In short: as §1

tipifarnib = compound: Cn1cncc1[C@@](N)(c1ccc(Cl)cc1)c1ccc2c(c1)c(-c1cccc(Cl)c1)cc(=O)n2C [tipifarnib]
In short: as §1

mubritinib = compound: FC(F)(F)c1ccc(/C=C/c2nc(COc3ccc(CCCCn4ccnn4)cc3)co2)cc1 [mubritinib]
In short: as §1

Measured: log2 fold change

FOXK1 (UniProt P85037)
inactive: crizotinib 0.336 | [2] 0.897 | [3] -0.482 | duvelisib 0.582 | tozasertib 0.127 | [4] -0.148 | doramapimod -0.126 | ispinesib 0.373 | bafetinib 0.03 | [5] 0.052 | nilotinib 0.487 | [6] -0.816 | dasatinib 0.128 | [8] 0.312 | [9] 0.184 | tipifarnib 0.008 | mubritinib 0.03
active: [1] -1.1 | gandotinib -1.34 | [7] -1.19

HRAS (UniProt P01112)
UniProt P01112, sequence (P01112 whole entry, looked up): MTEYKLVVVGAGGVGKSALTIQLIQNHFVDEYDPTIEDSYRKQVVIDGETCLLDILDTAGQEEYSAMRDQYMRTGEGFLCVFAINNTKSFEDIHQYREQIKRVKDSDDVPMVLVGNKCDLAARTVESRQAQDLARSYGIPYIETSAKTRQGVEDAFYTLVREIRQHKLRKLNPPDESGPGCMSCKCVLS
inactive: [1] -0.064 | crizotinib 0.18 | [2] -0.129 | [3] -0.057 | duvelisib -0.025 | gandotinib 0.068 | tozasertib -0.149 | [4] -0.077 | doramapimod -0.032 | ispinesib 0.22 | bafetinib -0.033 | [5] 0.063 | nilotinib 0.109 | [6] 0.024 | dasatinib 0 | [7] 0.003 | [8] 0.041 | [9] -0.007 | tipifarnib 0.006 | mubritinib 0.033

GAPVD1 isoform 6 (UniProt Q14C86)
UniProt Q14C86, sequence (Q14C86 whole entry, looked up): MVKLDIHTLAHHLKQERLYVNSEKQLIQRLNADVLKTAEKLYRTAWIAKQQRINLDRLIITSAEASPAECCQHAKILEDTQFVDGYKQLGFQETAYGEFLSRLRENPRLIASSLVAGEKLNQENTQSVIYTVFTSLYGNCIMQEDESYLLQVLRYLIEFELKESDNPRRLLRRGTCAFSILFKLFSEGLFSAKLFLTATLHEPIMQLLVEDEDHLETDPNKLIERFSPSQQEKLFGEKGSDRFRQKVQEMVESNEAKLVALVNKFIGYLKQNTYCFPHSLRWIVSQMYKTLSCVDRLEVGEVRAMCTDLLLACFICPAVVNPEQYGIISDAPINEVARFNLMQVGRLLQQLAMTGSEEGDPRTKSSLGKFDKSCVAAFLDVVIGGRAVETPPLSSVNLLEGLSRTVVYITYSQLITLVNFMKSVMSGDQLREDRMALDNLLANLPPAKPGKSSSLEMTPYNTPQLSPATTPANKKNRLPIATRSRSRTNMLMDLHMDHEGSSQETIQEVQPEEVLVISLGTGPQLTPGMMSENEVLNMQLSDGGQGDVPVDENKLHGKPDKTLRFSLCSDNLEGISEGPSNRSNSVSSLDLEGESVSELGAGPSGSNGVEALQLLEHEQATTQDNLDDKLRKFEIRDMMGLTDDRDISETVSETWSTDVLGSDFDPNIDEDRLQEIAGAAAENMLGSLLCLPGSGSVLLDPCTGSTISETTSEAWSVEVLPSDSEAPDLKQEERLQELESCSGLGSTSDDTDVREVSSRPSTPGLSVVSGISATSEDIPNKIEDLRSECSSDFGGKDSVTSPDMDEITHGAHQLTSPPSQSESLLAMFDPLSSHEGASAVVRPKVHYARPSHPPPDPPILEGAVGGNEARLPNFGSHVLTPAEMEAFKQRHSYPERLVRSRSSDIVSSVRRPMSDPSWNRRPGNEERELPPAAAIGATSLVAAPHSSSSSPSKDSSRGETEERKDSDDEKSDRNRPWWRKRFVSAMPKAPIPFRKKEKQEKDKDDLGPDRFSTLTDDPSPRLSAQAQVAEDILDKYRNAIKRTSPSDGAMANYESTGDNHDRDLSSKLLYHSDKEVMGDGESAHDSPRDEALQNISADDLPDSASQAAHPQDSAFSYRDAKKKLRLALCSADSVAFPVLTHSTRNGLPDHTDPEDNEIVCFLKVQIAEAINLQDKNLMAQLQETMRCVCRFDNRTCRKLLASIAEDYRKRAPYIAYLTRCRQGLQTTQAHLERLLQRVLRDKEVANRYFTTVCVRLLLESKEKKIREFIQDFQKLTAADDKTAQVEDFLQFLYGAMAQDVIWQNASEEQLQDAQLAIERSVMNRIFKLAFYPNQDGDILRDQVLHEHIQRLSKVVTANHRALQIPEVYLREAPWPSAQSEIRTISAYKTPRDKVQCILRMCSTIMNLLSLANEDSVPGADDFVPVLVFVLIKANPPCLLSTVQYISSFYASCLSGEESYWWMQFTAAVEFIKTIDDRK
inactive: [1] -0.012 | crizotinib -0.145 | [2] 0.017 | [3] 0.075 | duvelisib -0.058 | gandotinib -0.081 | tozasertib 0.061 | [4] 0.147 | doramapimod 0.038 | ispinesib -0.133 | bafetinib 0.023 | [5] 0.072 | nilotinib -0.09 | [6] -0.092 | dasatinib -0.15 | [7] -0.017 | [8] -0.043 | [9] -0.016 | tipifarnib -0.135 | mubritinib 0.028

GTF2A2 (UniProt P52657)
UniProt P52657, sequence (P52657 whole entry, looked up): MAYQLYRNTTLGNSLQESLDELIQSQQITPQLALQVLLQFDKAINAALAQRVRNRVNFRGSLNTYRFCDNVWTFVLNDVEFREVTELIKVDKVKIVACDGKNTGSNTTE
inactive: [1] 0.022 | crizotinib 0.11 | [2] 0.102 | [3] 0.015 | duvelisib 0.067 | gandotinib -0.005 | tozasertib 0.031 | [4] -0.076 | doramapimod -0.034 | ispinesib 0.023 | bafetinib -0.032 | [5] -0.036 | nilotinib -0.025 | [6] 0.022 | dasatinib 0.047 | [7] -0.021 | [8] 0.056 | [9] 0.104 | tipifarnib -0.028 | mubritinib 0.008

GEMIN2 (UniProt O14893)
inactive: [1] 0.032 | crizotinib -0.043 | [2] 0.001 | [3] 0.061 | duvelisib -0.129 | gandotinib 0.02 | [4] -0.013 | doramapimod 0.029 | ispinesib -0.149 | bafetinib -0.154 | [5] -0.124 | nilotinib -0.045 | [6] 0 | dasatinib 0.049 | [7] -0.027 | [8] -0.039 | [9] -0.095 | tipifarnib 0.08 | mubritinib -0.048

IFT74 (UniProt Q96LB3)
UniProt Q96LB3, sequence (Q96LB3 whole entry, looked up): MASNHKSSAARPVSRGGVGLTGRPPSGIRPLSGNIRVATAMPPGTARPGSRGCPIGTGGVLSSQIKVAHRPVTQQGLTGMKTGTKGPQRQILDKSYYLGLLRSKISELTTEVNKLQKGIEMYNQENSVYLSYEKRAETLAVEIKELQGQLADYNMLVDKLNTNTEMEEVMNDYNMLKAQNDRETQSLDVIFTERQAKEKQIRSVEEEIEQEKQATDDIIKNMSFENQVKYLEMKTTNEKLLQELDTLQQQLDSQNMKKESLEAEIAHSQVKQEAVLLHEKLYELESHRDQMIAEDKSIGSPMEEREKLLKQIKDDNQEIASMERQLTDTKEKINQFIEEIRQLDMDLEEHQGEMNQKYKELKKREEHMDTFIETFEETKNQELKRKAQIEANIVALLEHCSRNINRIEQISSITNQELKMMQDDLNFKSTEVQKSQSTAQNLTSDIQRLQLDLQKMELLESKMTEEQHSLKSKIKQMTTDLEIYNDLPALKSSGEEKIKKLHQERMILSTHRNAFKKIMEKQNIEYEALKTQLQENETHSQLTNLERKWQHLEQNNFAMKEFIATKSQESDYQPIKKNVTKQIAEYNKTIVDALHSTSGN
inactive: [1] 0.21 | crizotinib -0.04 | [2] 0.014 | [3] 0.088 | duvelisib 0.068 | gandotinib -0.02 | tozasertib -0.136 | [4] -0.094 | doramapimod 0.095 | ispinesib -0.133 | bafetinib -0.095 | [5] 0.015 | nilotinib 0.166 | [6] 0.063 | dasatinib 0.057 | [7] 0.008 | [8] 0.015 | [9] -0.053 | tipifarnib -0.052 | mubritinib 0.186

GALNT2 (UniProt Q10471)
inactive: [1] 0.056 | crizotinib -0.005 | [2] 0.093 | [3] -0.015 | duvelisib 0.05 | gandotinib -0.024 | tozasertib -0.065 | [4] 0.022 | doramapimod -0.001 | ispinesib 0.034 | bafetinib -0.046 | [5] 0.041 | nilotinib -0.07 | [6] -0.066 | dasatinib -0.004 | [7] 0.056 | [8] 0.032 | [9] -0.018 | tipifarnib 0.008 | mubritinib 0.008

HIST2H2BF isoform 2 (UniProt Q5QNW6)
inactive: [1] -0.049 | crizotinib -0.095 | [2] -0.279 | [3] 0.38 | duvelisib -0.051 | gandotinib -0.018 | tozasertib 0.119 | [4] -0.064 | doramapimod 0.253 | ispinesib -0.178 | bafetinib 0.211 | [5] -0.189 | nilotinib -0.044 | [6] -0.006 | dasatinib 0.147 | [7] 0.012 | [8] -0.358 | [9] -0.098 | tipifarnib -0.018 | mubritinib -0.173

GAK (UniProt O14976)
inactive: [1] 0.49 | crizotinib 0.115 | [2] -0.081 | [3] 1.26 | duvelisib -0.245 | gandotinib 0.02 | tozasertib 0.223 | [4] -0.121 | doramapimod 0.206 | ispinesib -0.157 | [5] -0.072 | nilotinib 0.257 | [6] 0.792 | dasatinib 1.31 | [7] 0.232 | [8] -0.07 | [9] -0.031 | tipifarnib -0.238 | mubritinib 0.005

FIZ1 (UniProt Q96SL8)
UniProt Q96SL8, sequence (Q96SL8 whole entry, looked up): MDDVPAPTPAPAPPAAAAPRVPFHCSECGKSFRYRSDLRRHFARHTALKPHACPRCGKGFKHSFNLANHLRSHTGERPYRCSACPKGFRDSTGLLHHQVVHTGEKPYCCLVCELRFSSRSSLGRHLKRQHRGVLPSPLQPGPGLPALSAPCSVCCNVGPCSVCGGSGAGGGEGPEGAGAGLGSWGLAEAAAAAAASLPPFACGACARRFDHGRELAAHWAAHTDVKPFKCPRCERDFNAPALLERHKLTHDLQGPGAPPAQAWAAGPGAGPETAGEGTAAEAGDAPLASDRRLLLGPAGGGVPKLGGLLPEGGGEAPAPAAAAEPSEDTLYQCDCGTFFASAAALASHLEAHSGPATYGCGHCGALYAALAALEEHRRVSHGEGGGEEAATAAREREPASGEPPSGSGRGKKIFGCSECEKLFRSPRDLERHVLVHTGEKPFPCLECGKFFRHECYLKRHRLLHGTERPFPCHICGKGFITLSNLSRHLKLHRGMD
inactive: [1] -0.05 | crizotinib 0.018 | [2] -0.354 | [3] 0.074 | duvelisib -0.251 | gandotinib 0.024 | [4] 0.017 | doramapimod 0.044 | [5] -0.092 | nilotinib -0.09 | [6] 0.065 | dasatinib -0.026 | [7] -0.213 | [8] -0.137 | mubritinib -0.191

HRC (UniProt P23327)
UniProt P23327, sequence (P23327 whole entry, looked up): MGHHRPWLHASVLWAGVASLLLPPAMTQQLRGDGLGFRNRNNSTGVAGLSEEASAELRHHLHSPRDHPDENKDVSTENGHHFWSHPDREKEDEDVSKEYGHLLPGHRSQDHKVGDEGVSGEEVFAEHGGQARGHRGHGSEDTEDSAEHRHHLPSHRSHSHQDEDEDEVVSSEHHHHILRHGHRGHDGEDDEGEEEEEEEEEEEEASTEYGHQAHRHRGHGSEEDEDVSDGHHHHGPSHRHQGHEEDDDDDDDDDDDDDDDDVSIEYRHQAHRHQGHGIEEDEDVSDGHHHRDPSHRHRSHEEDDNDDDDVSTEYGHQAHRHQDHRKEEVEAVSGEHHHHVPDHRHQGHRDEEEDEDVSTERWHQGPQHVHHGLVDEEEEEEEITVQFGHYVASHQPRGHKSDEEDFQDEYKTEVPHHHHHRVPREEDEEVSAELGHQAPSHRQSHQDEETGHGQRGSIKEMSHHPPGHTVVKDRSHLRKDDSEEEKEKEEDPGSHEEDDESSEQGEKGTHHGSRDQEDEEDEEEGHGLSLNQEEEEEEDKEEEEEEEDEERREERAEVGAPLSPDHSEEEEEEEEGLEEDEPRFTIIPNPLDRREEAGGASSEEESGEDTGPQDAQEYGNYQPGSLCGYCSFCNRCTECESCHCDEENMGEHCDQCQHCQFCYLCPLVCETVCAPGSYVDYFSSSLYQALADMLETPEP
inactive: [1] 0.027 | crizotinib 0.096 | [3] 0.012 | duvelisib 0.062 | gandotinib 0.064 | tozasertib -0.053 | [4] -0.033 | doramapimod -0.033 | ispinesib 0.037 | bafetinib -0.098 | [5] -0.147 | nilotinib 0.01 | [6] -0.017 | dasatinib 0.055 | [7] -0.039 | [8] -0.038 | [9] 0.037 | tipifarnib 0.016 | mubritinib 0.041
active: [2] -0.342

FRA10AC1 isoform 3 (UniProt Q70Z53)
inactive: [1] -0.082 | crizotinib 0.201 | [2] 0.059 | [3] 0.029 | duvelisib 0.07 | gandotinib 0.189 | tozasertib -0.123 | [4] -0.116 | doramapimod -0.044 | bafetinib -0.087 | [5] 0.018 | nilotinib -0.034 | [6] -0.039 | dasatinib -0.051 | [7] 0.085 | [8] -0.076 | tipifarnib -0.055 | mubritinib 0.011

HMGN1 (UniProt P05114)
UniProt P05114, sequence (P05114 whole entry, looked up): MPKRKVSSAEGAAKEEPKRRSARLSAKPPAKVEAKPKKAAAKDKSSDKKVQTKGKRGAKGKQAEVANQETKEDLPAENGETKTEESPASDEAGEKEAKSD
inactive: [1] -0.067 | crizotinib 0.055 | [2] -0.034 | [3] 0.058 | duvelisib -0.045 | gandotinib 0.094 | tozasertib 0.015 | [4] -0.027 | doramapimod 0.013 | ispinesib -0.042 | bafetinib -0.014 | [5] -0.012 | nilotinib -0.022 | [6] 0.057 | dasatinib 0.146 | [7] 0.019 | [8] -0.022 | [9] -0.048 | tipifarnib 0.066 | mubritinib -0.049

HEXA (UniProt P06865)
inactive: [1] 0.016 | [2] 0.02 | [3] -0.015 | duvelisib 0.049 | gandotinib 0.015 | tozasertib 0.002 | [4] -0.02 | doramapimod -0.016 | ispinesib -0.124 | [5] -0.023 | nilotinib -0.001 | [6] 0.017 | dasatinib 0.016 | [7] -0.036 | [8] -0.003 | [9] 0.006 | tipifarnib 0.044 | mubritinib 0.023
active: crizotinib -0.785 | bafetinib -0.491

HNRNPUL2 (UniProt Q1KMD3)
UniProt Q1KMD3, sequence (Q1KMD3 whole entry, looked up): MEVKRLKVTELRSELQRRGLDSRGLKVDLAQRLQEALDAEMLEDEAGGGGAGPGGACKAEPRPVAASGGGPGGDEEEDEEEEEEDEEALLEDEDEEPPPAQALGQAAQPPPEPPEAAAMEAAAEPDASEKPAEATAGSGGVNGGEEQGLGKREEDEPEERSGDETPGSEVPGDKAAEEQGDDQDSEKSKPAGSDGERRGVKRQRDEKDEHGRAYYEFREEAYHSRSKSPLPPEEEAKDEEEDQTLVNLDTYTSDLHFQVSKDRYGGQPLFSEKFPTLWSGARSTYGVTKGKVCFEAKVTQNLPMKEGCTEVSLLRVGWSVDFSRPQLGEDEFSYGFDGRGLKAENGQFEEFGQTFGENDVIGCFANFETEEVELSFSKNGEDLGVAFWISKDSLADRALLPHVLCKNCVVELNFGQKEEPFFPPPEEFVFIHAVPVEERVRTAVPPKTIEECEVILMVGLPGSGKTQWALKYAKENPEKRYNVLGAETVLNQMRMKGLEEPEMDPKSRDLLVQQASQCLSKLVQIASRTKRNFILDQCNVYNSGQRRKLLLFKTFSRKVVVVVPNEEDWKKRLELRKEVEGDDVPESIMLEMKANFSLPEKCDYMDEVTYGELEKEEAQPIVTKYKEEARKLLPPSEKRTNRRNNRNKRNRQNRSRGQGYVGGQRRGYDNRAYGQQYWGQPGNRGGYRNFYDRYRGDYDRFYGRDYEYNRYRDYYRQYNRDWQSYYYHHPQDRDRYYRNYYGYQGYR
inactive: [1] -0.092 | crizotinib -0.033 | [2] -0.05 | [3] 0.123 | duvelisib -0.096 | gandotinib -0.005 | tozasertib -0.058 | [4] 0.015 | doramapimod 0.041 | ispinesib 0.004 | bafetinib 0 | [5] -0.083 | nilotinib -0.001 | [6] 0.033 | dasatinib 0.098 | [7] 0.097 | [8] -0.147 | [9] -0.035 | tipifarnib 0.03 | mubritinib -0.137

GALNT11 (UniProt Q8NCW6)
UniProt Q8NCW6, sequence (Q8NCW6 whole entry, looked up): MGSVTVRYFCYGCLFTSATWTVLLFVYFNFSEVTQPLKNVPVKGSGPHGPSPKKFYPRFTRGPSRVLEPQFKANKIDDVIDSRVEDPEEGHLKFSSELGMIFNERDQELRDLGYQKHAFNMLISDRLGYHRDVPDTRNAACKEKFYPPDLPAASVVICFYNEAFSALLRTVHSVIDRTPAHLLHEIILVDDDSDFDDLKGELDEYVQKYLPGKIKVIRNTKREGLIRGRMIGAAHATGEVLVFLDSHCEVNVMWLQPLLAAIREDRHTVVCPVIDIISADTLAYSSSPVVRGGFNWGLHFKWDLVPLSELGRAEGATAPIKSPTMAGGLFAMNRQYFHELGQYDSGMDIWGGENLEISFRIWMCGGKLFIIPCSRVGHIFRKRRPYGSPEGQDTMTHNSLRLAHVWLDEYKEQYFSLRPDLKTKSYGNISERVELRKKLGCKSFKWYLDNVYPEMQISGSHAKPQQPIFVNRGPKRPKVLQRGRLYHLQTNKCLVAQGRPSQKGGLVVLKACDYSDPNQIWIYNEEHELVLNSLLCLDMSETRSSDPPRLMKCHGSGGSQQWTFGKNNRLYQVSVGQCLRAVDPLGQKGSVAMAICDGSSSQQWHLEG
inactive: [1] 0.039 | crizotinib 0.04 | [2] 0.112 | [3] 0.018 | duvelisib 0.039 | gandotinib 0.045 | tozasertib 0.027 | [4] -0.061 | doramapimod 0.045 | ispinesib -0.163 | bafetinib -0.055 | [5] -0.089 | nilotinib -0.047 | [6] -0.068 | dasatinib -0.022 | [7] 0.076 | [8] 0.069 | [9] -0.031 | tipifarnib 0.102 | mubritinib 0.088
